Compound activity as filed in PubChem.
An excerpt weighted towards active compounds, which were near 21% of everything screened.
Pf growth 96h = P. falciparum growth inhibition at 96 hours | Potency, µM (highest dose often 28.7 µM), usual class: inhibitors | P. falciparum luciferase reporter growth, 96 h | AID 504834 | hit rate 6.9% among 320,000
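Erythrocytes infected with luciferase-expressing P. falciparum were dispensed at 2% hematocrit and 0.05% parasitemia (final), then incubated with compounds 96 hours at 37 C in 5% CO2. Luminescence after detection reagent addition reported growth.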
Shiga toxin inh = inhibitors of Shiga toxin in Vero cells. Vero cells, Shiga toxin protein synthesis inhibition reporter. inhibition, % at 38.7 µM. hit rate 9.2% among 290,000; in the data active means inhibition mostly above about 28%, no sharp cut-off; inactive means mostly below about 43%
HCV inhibitor = HCV inhibition. Huh7.5.1 HCVcc-Cre infection, luciferase reporter, 44 h. Potency, µM (doses to about 41.8 µM), hits mostly inhibitors. hit rate 3.4% among 340,000
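1,000 cells/well; 4 h culture; + compound; + HCVcc-Cre (~0.5 moi); 44 h; luciferase substrate, RT 15 min; read 15 sec.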
Pf growth 48h = P. falciparum growth inhibition at 48 hours (one generation); hit rate 5.9% among 310,000; P. falciparum luciferase growth in erythrocytes, 48 h; Potency, µM (highest dose often 28.7 µM), most hits filed as inhibitors; AID 504832
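Firefly luciferase activity from engineered P. falciparum reports growth; inhibitors lower the luminescent signal. Cultures contained 2% hematocrit erythrocytes at 0.1% final parasitemia.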
CHX counter = affects cycloheximide protein synthesis inhibition readout, counter-screen | cell reporter, cycloheximide protein synthesis inhibition counterscreen | max response, % | hit rate 12% among 300,000 | AID 2314; in the data active means max response mostly above about 13%, no sharp cut-off; inactive means mostly below about 14%; further: read at 38.3 µM for the half of the compounds with a filed dose
HCMV inh = inhibitors of human cytomegalovirus. AID 1259415. hit rate 4.5% among 410,000. HFF cells, HCMV-luciferase reporter, 72 h; active compounds read low. activity change, negative = inhibition, % at 57.5 µM; in the data active means activity change below about -60%; inconclusive means no clear call, values can overlap the other calls; inactive means above about -39%
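Steps: HFFs plated, 16 h 37C; compounds added; HCMV-luciferase added to MOI 1 PFU/cell; 72 h 37C; OneGlo reagent, 5 min room temperature; luminescence read, normalized to controls.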
Hits are given with their value; 0 = inactive; ? = inconclusive; - = no result given; [ ] = another dose, or the depositor's remark. Unless noted, the call rests on the fitted dose curve; in most records, active means well fitted inhibition curve with a large enough effect; inconclusive means small, poorly fitted or top-dose-only effect, or another doubt; inactive means no such curve, though single readings can be large or run the other way.

SMILES | Pf growth 96h | Shiga toxin inh | HCV inhibitor | Pf growth 48h | CHX counter | HCMV inh
C[C@H]1CN([C@@H](C)CO)C(=O)c2cc(NC(=O)C3CCCCC3)ccc2O[C@H]1CN(C)C(=O)Nc1ccc2c(c1)OCO2 | - | - | 1µM | - | - | 0
O=C(Cn1ncc2c3ccccc3n(Cc3ccccc3)c2c1=O)Nc1ccccc1C(F)(F)F | - | - | - | - | - | 0
O=S(=O)(Nc1ccc(S(=O)(=O)Nc2nccs2)cc1)c1ccc2c(c1)OCCO2 | - | 0 | 0 | 0 | 0 | 0
N#Cc1nc(Cc2cccc3ccccc23)oc1NCCCN1CCOCC1 | 0 | 0 | ? | ? | 0 | 0
COc1ccc(Cl)cc1N(CC(=O)Nc1ccc2c(c1)OCCO2)S(C)(=O)=O | - | 0 | 0 | 0 | 15.2 | 0
O=C(Nc1cccc(NC(=O)c2cccnc2)c1)c1cccnc1 | 0 | 0 | 0 | 0 | 0 | 0
COc1ccc(S(=O)(=O)NC(C)(C)CO)cc1-c1nnc2c3ccccc3c(C)nn12 | - | - | - | - | - | 0
Cc1ccc(CN2CCCN(Cc3c(C)cc(C)cc3C)S2(=O)=O)cc1 | ? | 0 | 0 | 0 | 0 | 0
O=C(NCCc1ccccc1)c1ccc(CSc2nc3ccncc3n2Cc2ccc(F)cc2)cc1 | - | - | - | - | - | 0
CN1/C(=C\C(=O)C[n+]2ccc(C(=O)c3ccccc3)cc2)C(C)(C)c2ccccc21 | 7.4µM | 0 | ? | 2.1µM | 0 | -95
CC(Oc1ccc(-c2ccccc2)c(F)c1)c1ccn(S(=O)(=O)c2ccc(Br)cc2)n1 (stereo not drawn) | 10µM | 0 | ? | ? | 0 | 0
CCCCCCCCN1C(=O)[C@H](CC(=O)N2CCCC2)C[C@@]2(C(=O)OCC)CCCC=C12 | - | - | - | - | - | 0
COc1ccc(/C=N/NC(=O)c2nn(-c3ccc(Cl)cc3)c(=O)c3c(N)scc23)cc1 | 8.28µM | 0 | ? | - | 0 | 0
O=C(C1CCC(Cn2c(=O)c3sccc3n(Cc3ccccc3)c2=O)CC1)N1CCCCC1 (stereo not drawn) | - | - | - | - | - | 0
Cc1cccc(-n2c(C)nc3ccc(Cl)cc3c2=O)c1 | ? | 0 | 0 | 0 | 0 | 0
C=CCn1c(COc2ccc(Cl)cc2)nnc1SCC(=O)c1c(N)n(C)c(=O)n(C)c1=O | 0[5.75 µM] | 0 | 0 | 0 | 0 | 0
O=C(NCCc1ccccc1)c1cc(-c2cccc(Cl)c2)on1 | - | - | - | - | - | 0
Cc1cccc(CC(=O)NCC(=O)NCc2cc(=O)n(C)c(=O)n2C)c1 | 0 | 0 | 0 | 0 | 0 | 0
COc1ccccc1C(=O)OC(C)CN1CCN(C)CC1 (stereo not drawn) | ? | 0 | 0 | ? | 0 | 0
NS(=O)(=O)c1ccc(CCNC(=O)c2cc(-c3cc(Cl)ccc3O)n[nH]2)cc1 | 0 | 0 | 0 | ? | 0 | -80
CC1CCN(S(=O)(=O)c2ccc(F)c(C(=O)O)c2)CC1 | 0 | 0 | 0 | ? | 0 | 0
C/C(=N/NS(=O)(=O)c1ccc(C)c(C)c1)c1c[nH]c2ccccc12 | 0 | 0 | 0 | ? | 0 | 0
COc1c(Cl)cc(C(=O)N(Cc2ccc(C)o2)C2CCS(=O)(=O)C2)cc1Cl (stereo not drawn) | - | - | - | - | - | 0
CC1CCN(S(=O)(=O)c2ccc3[nH]c(=O)cc(C(=O)O)c3c2)CC1 | 2.9µM | 0 | 0 | 0 | 0 | 0
COCCn1c(SCC(=O)Nc2cc(C)cc(C)c2)nnc1C(C)C | 0 | 0 | 0 | 0 | 0 | 0
SMILES | Pf growth 96h | Shiga toxin inh | HCV inhibitor | Pf growth 48h | CHX counter | HCMV inh
COc1cc(C)c(Br)cc1S(=O)(=O)NCc1cccs1 | 0 | 0 | 0 | 0 | 0 | ?
COc1cc([C@H]2c3cc4c(cc3[C@@H](O[C@H]3O[C@H]5CO[C@@H](C)O[C@H]5[C@@H](O)[C@@H]3O)[C@@H]3COC(=O)[C@H]23)OCO4)cc(OC)c1O | 13µM | - | - | 13µM | - | -
COc1ccc(-c2sc3ccccc3c2C#CCO)cc1 | 0 | 0 | 28.2µM | 0 | 0 | ?
COc1ccc(OC)c(-c2csc(NC(=O)c3ccc(OCC4CCCO4)cc3)n2)c1 (stereo not drawn) | 12µM | 40 | 0 | ? | 39 | 0
COc1cccc(-n2c(SCc3c(C)noc3C)nnc2-c2cccc(S(=O)(=O)N(C)C)c2)c1 | ? | 0 | 0 | 12µM | 0 | 0
Cc1cccc(C)c1NC(=O)CNC(=O)C(C)N1CCN(c2cccc(Cl)c2)CC1 (stereo not drawn) | 0 | - | 0 | ? | - | 0
COc1ccc(-n2c(C)c([N+](=O)[O-])c3ccc(O)c(CN4CCCCC4)c32)cc1 | - | 0 | 0 | - | 0 | -73
CCCCOc1ccc(S(=O)(=O)NC(=O)C2(C)CCN2C(=O)c2cccc(F)c2)cc1 (stereo not drawn) | - | - | - | - | - | 0
CCc1[nH]nc(C(=O)NC2CCCN(Cc3ccccc3F)C2)c1C (stereo not drawn) | 13µM | 0 | 0 | 0 | 0 | 0
COc1ccc(CCNC(=O)C2CCC(=O)N(CCc3ccc(OC)cc3)C2)cc1 (stereo not drawn) | 0 | 0 | 0 | 0 | 0 | 0
CCc1ccc(N2C(=O)NC(=O)/C(=C/c3cccn3CCOc3ccc(C(C)CC)cc3)C2=O)cc1 (stereo not drawn) | 0 | 121 | 0 | 0 | 77 | ?
COCCN1CCCc2nc(-c3ccc(F)cc3)ccc21 | - | - | - | - | - | 0
Cc1ccccc1Cn1c(=O)n(CC2CCC(C(=O)N3CCC(C)CC3)CC2)c(=O)c2sccc21 (stereo not drawn) | - | - | - | - | - | -75
O=C(c1[nH]c(C(F)(F)F)nc1-c1ccccc1)N1CCN(c2ccncc2)CC1 | - | - | - | - | - | 0
CCCN(CCC)CCCNC(=O)C1CCCN(S(=O)(=O)c2cccc3nsnc23)C1 (stereo not drawn) | - | - | - | - | - | 0
CC(CC(=O)Nc1ccc(Cl)c([N+](=O)[O-])c1)c1ccccc1 (stereo not drawn) | 0 | 0 | 0 | 0 | 0 | 0
O=C1c2ccccc2C(=O)N1CCc1csc(-c2ccc(F)cc2)n1 | 0 | 0 | 0 | 0 | 0 | 0
O=S(=O)(c1ccc(Cl)cc1)N1CCN(S(=O)(=O)c2ccc3c(c2)OCCO3)CC1 | - | 0 | - | - | 0 | -
COCCNC(=S)N/N=C(\C)c1ccc(O)cc1 | 0 | 0 | 0 | 0 | 0 | 0
Cc1cccc(C(=O)Nc2ccccc2SCC(=O)Nc2ccc(C)c(Cl)c2)c1 | 0 | 0 | 0 | 0 | 22 | 0
Cc1ccccc1-c1nnc(CS(=O)(=O)c2ccccc2)o1 | ? | 61 | 0 | 0 | 43 | 0
O=S(=O)(Nc1cccc(-c2nc3cccnc3s2)c1)c1ccc2c(c1)OCCO2 | 0 | 0 | ? | 0 | 0 | -63.6
Cc1c(C(=O)Nc2nc3ccccc3[nH]2)oc2ccccc12 | 0 | 100 | ? | 0 | 47 | 0
COCc1ccc(CN2CCC(n3nccc3NC(=O)CCCc3ccccc3)CC2)o1 | 0 | 0 | 0 | 0 | 0 | 0
CC(C)(C)c1ccc(NC(=O)N2CCN(c3ccc([N+](=O)[O-])cn3)CC2)cc1 | 2.33µM | 0 | ? | 5.22µM | 0 | -93.8
SMILES | Pf growth 96h | Shiga toxin inh | HCV inhibitor | Pf growth 48h | CHX counter | HCMV inh
O=C(NCCS(=O)(=O)N1CCN(c2ccc(F)cc2)CC1)c1cccc(C(F)(F)F)c1 | - | - | - | - | - | 0
CCOc1ccc(C(=O)Nc2ccc(Cl)cn2)cc1Cl | ? | 106 | ? | 0 | 38 | 0
CCOC(=O)N1CCN(c2ccc(C(F)(F)F)cn2)CC1 | ? | 0 | 0 | 0 | 20.5 | 0
C/C=C/Cn1c(SCCCc2ccccc2)nc2c1c(=O)[nH]c(=O)n2C | 0.928µM | 0 | ? | ? | 0 | 0
COC(=O)C1=CN(C2CC2)C=C(C(=O)OC)C1c1ccccc1OC | 0 | 0 | ? | 11.7µM | 0 | 0
Cc1ccc(-c2nnc(CSc3nnc(COc4cccc5ccccc45)n3-c3ccccc3)o2)cc1 | 13.1µM | 0 | ? | - | 0 | 0
CCCN1CCC(=O)N(CCN=[N+]=[N-])CC1 | 0 | 0 | 0 | 0 | 0 | 0
CC(=O)C1=C(O)C(=O)N(c2cc(C(C)(C)C)on2)C1c1ccc(C(C)C)cc1 (stereo not drawn) | 13.1µM | 0 | 0 | 0 | 0 | -
Cc1cc(N)n2ncc(-c3ccc(Cl)cc3)c2n1 | ? | 49 | ? | 0 | 22 | 0
